Values joined by “and” are separate entries in the source; they are usually repeats but may differ in a detail not shown here. Equal entries are not always repeated. Active and inactive are the calls of the source. Unless noted, no rule for the calls is given here.
Tests used:
[1] = test system: Aerobactin synthetase IucA (Klebsiella pneumoniae); experiment: IucA aerobactin synthetase inhibitors, biochemical, Tocris library, absorbance (AID 1345561); settings: purified IucA enzyme assay, absorbance (OD) read-out; stronger effect = lower value;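 tested at 8 µM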;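 also: 100% = enzyme without compound and 0% = no enzyme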
[2] = sensitizers of A549 cells to miR-34 induction, primary screen, imaging, A549 dox-inducible miR-34, nuclei and caspase counts (AID 1347080;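 active = compounds whose cell count with miR-34 switched on is under 0.7 times the count with it off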); settings: A549 miR-34 inducible, Hoechst nuclei count, 48 h
[3] = viability rescue of complex I mutant cybrids, primary screen, cell-based, galactose medium, ATP luminescence (AID 1645843;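 active = z-score of at least 1.8 in each of two replicates, scored against plate mean and spread of sample wells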;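 also: positive z means more ATP and so rescue of galactose-driven cybrid death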); settings: complex I mutant cybrid cells, 72 h, stronger effect = higher value
[4] = survival rescue of mitochondrial mutant cells in low glucose, primary screen, MELAS cybrids, Rieske KO mouse fibroblasts, CellTiter-Glo (AID 1508586;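 active = mean z-score across replicates of 1.96 or higher in either the MELAS or the Rieske mutant cell line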;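 also: z relative to plate mean and SD of compound and empty wells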)
[5] = phospholipid biosynthesis inhibitors in animal cells, primary screen, cell-based, LOPAC library, screen 4 (AID 1347384); settings: phospholipid biosynthesis inhibition screen, at 10 µM
[6] = inhibitors of Cryptococcus chitosan production, flow cytometry, Cibacron Brilliant Red staining (AID 1347148); settings: Cryptococcus neoformans chitosan, stronger effect = lower value; at 10 µM unless noted;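 also: compound exposure lasted three days at 37 degrees C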
[7] = stronger effect = lower value, cell number ratio, induced over uninduced
[8] = measured here: relative caspase fold change +Dox/-Dox
[9] = measured here: total cells with miR-34 induction, stronger effect = lower value
[10] = measured here: total cells without miR-34 induction
[11] = MELAS cybrid survival, CellTiter-Glo 48 h, stronger effect = higher value
[12] = Rieske KO mouse fibroblast survival, CellTiter-Glo 72 h

Question: What does the source list for `C/C(=N\NC(=O)[C@@H]1C(=O)NC[C@H]1c1ccccc1)c1cccc(Br)c1`?
Answer: remaining activity [1]: 103% (inactive); fold change [2, 7]: 0.887 (inactive); fold change [2, 8]: 1.69; cell count [2, 9]: 8430; cell count [2, 10]: 9510; z-score [3]: 0.375 (inactive)

Question: Which remaining activity [1] does the source give for `Cc1cc2nc3c(=O)[nH]c(=O)nc-3n(C)c2cc1C=O` here?
Answer: 110% (inactive)

Question: And the fold change [2, 7]?
Answer: 1.04 (inactive)

Question: What about the fold change [2, 8] of the same compound?
Answer: 1.31

Question: What about the cell count [2, 9] of the same compound?
Answer: 8790

Question: And the cell count [2, 10]?
Answer: 8430

Question: What about the z-score [3] of the same compound?
Answer: -0.69 (inactive)

Question: For `C[C@H]([C@@H](O)c1ccc(O)cc1)N1CCC(Cc2ccccc2)CC1` (racemic), which remaining activity [1] is on record?
Answer: 93.2% (inactive)

Question: What about the fold change [2, 7] of the same compound?
Answer: 0.927 (inactive)

Question: And the fold change [2, 8]?
Answer: 0.793

Question: And the cell count [2, 9]?
Answer: 8080

Question: What about the cell count [2, 10] of the same compound?
Answer: 8720

Question: What about the z-score [3] of the same compound?
Answer: -1.02 (inactive)

Question: Which remaining activity [1] does the source give for `Clc1ccccc1CNCC1CCC(CNCc2ccccc2Cl)CC1` (stereo not given) here?
Answer: 103% (inactive)

Question: And the fold change [2, 7]?
Answer: 0.98 (inactive)

Question: What about the fold change [2, 8] of the same compound?
Answer: 0.883

Question: What about the cell count [2, 9] of the same compound?
Answer: 7550

Question: And the cell count [2, 10]?
Answer: 7700

Question: What about the z-score [3] of the same compound?
Answer: -0.795 (inactive)

Question: What does the source list for `CN(CCOc1ccc(CC(Nc2ccccc2C(=O)c2ccccc2)C(=O)O)cc1)c1ccccn1` (stereo not given)?
Answer: remaining activity [1]: 103% (inactive); fold change [2, 7]: 0.954 (inactive); fold change [2, 8]: 1.08; cell count [2, 9]: 7420; cell count [2, 10]: 7780; z-score [3]: 1.48 (inactive)

Question: Which remaining activity [1] does the source give for `Cc1noc(NS(=O)(=O)c2cccc3c(N(C)C)cccc23)c1C` here?
Answer: 116% (inactive)

Question: And the fold change [2, 7]?
Answer: 0.967 (inactive)

Question: And the fold change [2, 8]?
Answer: 0.84

Question: And the cell count [2, 9]?
Answer: 8350

Question: And the cell count [2, 10]?
Answer: 8630

Question: What about the z-score [3] of the same compound?
Answer: -0.135 (inactive)

Question: Which remaining activity [1] does the source give for `COc1cc(NC(=O)c2ccccn2)ccc1Cl` here?
Answer: 122% (inactive)

Question: And the fold change [2, 7]?
Answer: 1.03 (inactive) and 0.942 (inactive)

Question: And the fold change [2, 8]?
Answer: 0.59 and 1.55

Question: And the cell count [2, 9]?
Answer: 7300 and 8170

Question: And the cell count [2, 10]?
Answer: 7110 and 8670

Question: What about the z-score [4, 11] of the same compound?
Answer: 0.202 (inactive)

Question: And the z-score [4, 12]?
Answer: 0.293

Question: What about the z-score [3] of the same compound?
Answer: 1.19 (inactive)

Question: With `Cc1cc(C(=O)O)sc1C(N)C(=O)O` (stereo not given) as the compound, how does the remaining activity [1] read?
Answer: 83.4% (inactive)

Question: What about the fold change [2, 7] of the same compound?
Answer: 0.995 (inactive)

Question: And the fold change [2, 8]?
Answer: 1.22

Question: And the cell count [2, 9]?
Answer: 8770

Question: And the cell count [2, 10]?
Answer: 8820

Question: And the z-score [3]?
Answer: 0.285 (inactive)

Question: Which results are given for `NC(=O)c1sc(-c2ccsc2)cc1N`?
Answer: remaining activity [1]: 88.4% (inactive); fold change [2, 7]: 0.841 (inactive) and 0.869 (inactive); fold change [2, 8]: 0.888 and 1.88; cell count [2, 9]: 8280 and 7870; cell count [2, 10]: 9850 and 9060; z-score [4, 11]: -0.221 (inactive); z-score [4, 12]: -0.163; z-score [3]: 0.36 (inactive)

Question: Which remaining activity [1] does the source give for `O=C(/C=C/c1ccccc1)NC(NC(=S)Nc1cccc2cccnc12)C(Cl)(Cl)Cl` (stereo not given) here?
Answer: 124% (inactive)

Question: What about the fold change [2, 7] of the same compound?
Answer: 1.01 (inactive)

Question: What about the fold change [2, 8] of the same compound?
Answer: 1.71

Question: And the cell count [2, 9]?
Answer: 4630

Question: And the cell count [2, 10]?
Answer: 4560

Question: What about the z-score [3] of the same compound?
Answer: -0.47 (inactive)

Question: With `N=C(N)SCCc1ccc(OCc2ccc([N+](=O)[O-])cc2)cc1` as the compound, how does the remaining activity [1] read?
Answer: 106% (inactive)

Question: What about the fold change [2, 7] of the same compound?
Answer: 0.959 (inactive)

Question: What about the fold change [2, 8] of the same compound?
Answer: 0.93

Question: And the cell count [2, 9]?
Answer: 5550

Question: And the cell count [2, 10]?
Answer: 5790

Question: And the outcome [5]?
Answer: inactive

Question: And the z-score [3]?
Answer: -0.76 (inactive)

Question: What does the source list for `Nc1c(S(=O)(=O)O)cc(Nc2cccc3ccccc23)c2c1C(=O)c1ccccc1C2=O`?
Answer: remaining activity [1]: 109% (inactive); fold change [2, 7]: 0.981 (inactive); fold change [2, 8]: 1.43; cell count [2, 9]: 9410; cell count [2, 10]: 9590; z-score [3]: 3.16 (active)

Question: For `COC(=O)C1=C(C)NC(C)=C([N+](=O)[O-])[C@H]1c1ccccc1C(F)(F)F`, which remaining activity [1] is on record?
Answer: 113% (inactive)

Question: And the fold change [2, 7]?
Answer: 0.834 (inactive)

Question: And the fold change [2, 8]?
Answer: 1.13

Question: And the cell count [2, 9]?
Answer: 7130

Question: What about the cell count [2, 10] of the same compound?
Answer: 8550

Question: And the fold fluorescence [6]?
Answer: 5.36 [at 140.3 µM] (inactive)

Question: What about the z-score [3] of the same compound?
Answer: -0.645 (inactive)

Question: Which results are given for `CCCCCN=c1ccn(Cc2ccccc2)c2ccccc12`?
Answer: remaining activity [1]: 114% (inactive); fold change [2, 7]: 1.09 (inactive); fold change [2, 8]: 0.778; cell count [2, 9]: 1550; cell count [2, 10]: 1420; z-score [3]: -0.705 (inactive)

Reference: PubChem BioAssay
